Each compound was assayed against Interleukin-1 receptor-associated kinase 1 (Homo sapiens) (UniProt P51617). Settings: at 1 µM.
Sequence of Interleukin-1 receptor-associated kinase 1 (Homo sapiens) (P51617 whole entry, looked up): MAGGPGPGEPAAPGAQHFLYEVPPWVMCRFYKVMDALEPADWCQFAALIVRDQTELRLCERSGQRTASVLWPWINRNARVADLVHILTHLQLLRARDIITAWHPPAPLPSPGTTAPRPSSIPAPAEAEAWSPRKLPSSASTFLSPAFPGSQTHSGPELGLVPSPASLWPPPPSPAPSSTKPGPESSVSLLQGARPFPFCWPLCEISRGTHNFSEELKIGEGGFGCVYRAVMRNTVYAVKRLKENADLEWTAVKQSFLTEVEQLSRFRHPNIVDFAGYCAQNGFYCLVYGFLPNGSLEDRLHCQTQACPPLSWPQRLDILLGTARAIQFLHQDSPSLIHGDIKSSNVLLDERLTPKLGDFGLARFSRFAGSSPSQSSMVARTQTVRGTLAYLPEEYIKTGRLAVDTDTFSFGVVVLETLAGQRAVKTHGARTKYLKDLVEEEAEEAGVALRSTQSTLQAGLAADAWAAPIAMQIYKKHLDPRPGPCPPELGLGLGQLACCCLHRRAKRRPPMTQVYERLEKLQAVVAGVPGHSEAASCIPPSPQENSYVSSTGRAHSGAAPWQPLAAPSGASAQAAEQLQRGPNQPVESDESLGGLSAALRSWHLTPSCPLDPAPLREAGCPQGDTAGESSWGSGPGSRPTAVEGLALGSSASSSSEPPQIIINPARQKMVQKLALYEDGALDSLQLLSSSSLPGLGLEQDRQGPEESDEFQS

Structure (SMILES)	residual activity [%]
Cn1cc(/C=C2\C(=O)Nc3ccc(S(N)(=O)=O)cc32)c2ccccc21	1
COc1cc2ncnc(Nc3ccc(Oc4ccccc4)cc3)c2cc1OC	87
O=c1cc(-c2cccc3c2Sc2ccccc2S3)oc(N2CCOCC2)c1	102
Oc1ccc(-c2nc(-c3ccc(F)cc3)c(-c3ccncc3)[nH]2)cc1	104
O=C1c2ccccc2-[n+]2ccc3c([nH]c4ccccc43)c21	106
Nc1nc(Nc2ccc(S(N)(=O)=O)cc2)nn1C(=S)Nc1c(F)cccc1F	8
N#C/C(=C(\N)Sc1ccc(N)cc1)c1ccccc1C(F)(F)F	91
CN(C)CCCn1cc(C2=C(c3c[nH]c4ccccc34)C(=O)NC2=O)c2ccccc21	111
c1ccc(-c2n[nH]cc2-c2ccnc3ccccc23)nc1	91
CC(=O)c1ccc(N2CCOCC2)cc1O	105
CO[C@@H]1[C@H](N(C)C(=O)c2ccccc2)C[C@H]2O[C@]1(C)n1c3ccccc3c3c4c(c5c6ccccc6n2c5c31)C(=O)NC4	85
O=C(Nc1cccc(Nc2nccc(Nc3cccc(C(F)(F)F)c3)n2)c1)C1CC1	81
N#Cc1cnc2cnc(NCc3cccnc3)cc2c1Nc1ccc(F)c(Cl)c1	93
CC(=O)O/N=C1\C(=C2\C(=O)Nc3cc(Br)ccc32)Nc2ccccc21	95
Cn1cnc2cc3c(Nc4cccc(Br)c4)ncnc3cc21	102
CCC(=O)Nc1ccc2ncnc(Nc3cccc(Br)c3)c2c1	89

Structure (SMILES)	residual activity [%]
O=c1c2ccccc2[nH]c(=S)n1CCN1CCC(=C(c2ccc(F)cc2)c2ccc(F)cc2)CC1	83
CC[n+]1c(/C=C/N(C)c2ccccc2)n(-c2ccccc2)c2ccc(-c3nc4ccccc4s3)cc21	96
O=Nc1c(-c2c(O)[nH]c3ccccc23)[nH]c2ccccc12	60
CC#CC(=O)Nc1cc2c(Nc3ccc(F)c(Cl)c3)ncnc2cn1	94
O=[N+]([O-])c1ccc(-c2nc(-c3ccc(F)cc3)c(-c3ccncc3)[nH]2)cc1	107
Cc1cc2ncc(-c3ccccc3)nc2cc1C	99
COc1cc2ncnc(Nc3ccc(NC(=O)c4ccccc4)cc3)c2cc1OC	100
O=C(O)c1ccc2c3c1cccc3c(=O)n1c3ccccc3nc21	35
Cc1cccc(-c2[nH]c(C(C)(C)C)nc2-c2ccc3c(c2)OCO3)n1	87
N#CCCc1ccc2c(c1)-c1[nH]c3ccc([N+](=O)[O-])cc3c1CC(=O)N2	45
Cc1cc(Nc2nc(-c3ccccc3)nc3ccccc23)n[nH]1	69
c1ccc(-c2n[nH]c3c2oc2ccccc23)cc1	96
Oc1ccc(Nc2nc(-c3ccc(Cl)cc3)cs2)cc1	100
Cc1cncc2cccc(S(=O)(=O)N3CCCN(C(=O)CN)C[C@H]3C)c12	82
c1ccc2c(-c3ccncc3)c[nH]c2c1	76

What follows are compounds tested against Interleukin-1 receptor-associated kinase 1 (Homo sapiens) (UniProt P51617). Settings: at 10 µM.

Structure (SMILES)	residual activity [%]
Cn1cc(/C=C2\C(=O)Nc3ccc(S(N)(=O)=O)cc32)c2ccccc21	15
COc1cc2ncnc(Nc3ccc(Oc4ccccc4)cc3)c2cc1OC	79
Oc1ccc(-c2nc(-c3ccc(F)cc3)c(-c3ccncc3)[nH]2)cc1	79
Nc1nc(Nc2ccc(S(N)(=O)=O)cc2)nn1C(=S)Nc1c(F)cccc1F	16
N#C/C(=C(\N)Sc1ccc(N)cc1)c1ccccc1C(F)(F)F	112
CN(C)CCCn1cc(C2=C(c3c[nH]c4ccccc34)C(=O)NC2=O)c2ccccc21	89
c1ccc(-c2n[nH]cc2-c2ccnc3ccccc23)nc1	73
CC(=O)c1ccc(N2CCOCC2)cc1O	95
CO[C@@H]1[C@H](N(C)C(=O)c2ccccc2)C[C@H]2O[C@]1(C)n1c3ccccc3c3c4c(c5c6ccccc6n2c5c31)C(=O)NC4	74
N#CC(C#N)=C(N)/C(C#N)=C/c1ccc(O)cc1	84
O=C(Nc1cccc(Nc2nccc(Nc3cccc(C(F)(F)F)c3)n2)c1)C1CC1	82
N#Cc1cnc2cnc(NCc3cccnc3)cc2c1Nc1ccc(F)c(Cl)c1	103
CC(=O)O/N=C1\C(=C2\C(=O)Nc3cc(Br)ccc32)Nc2ccccc21	96
Cn1cnc2cc3c(Nc4cccc(Br)c4)ncnc3cc21	73
CCC(=O)Nc1ccc2ncnc(Nc3cccc(Br)c3)c2c1	83
O=c1c2ccccc2[nH]c(=S)n1CCN1CCC(=C(c2ccc(F)cc2)c2ccc(F)cc2)CC1	86

Structure (SMILES)	residual activity [%]
CC[n+]1c(/C=C/N(C)c2ccccc2)n(-c2ccccc2)c2ccc(-c3nc4ccccc4s3)cc21	92
O=Nc1c(-c2c(O)[nH]c3ccccc23)[nH]c2ccccc12	11
CC#CC(=O)Nc1cc2c(Nc3ccc(F)c(Cl)c3)ncnc2cn1	73
O=[N+]([O-])c1ccc(-c2nc(-c3ccc(F)cc3)c(-c3ccncc3)[nH]2)cc1	108
Cc1cc2ncc(-c3ccccc3)nc2cc1C	94
COc1cc2ncnc(Nc3ccc(NC(=O)c4ccccc4)cc3)c2cc1OC	99
O=C(O)c1ccc2c3c1cccc3c(=O)n1c3ccccc3nc21	3
Cc1cccc(-c2[nH]c(C(C)(C)C)nc2-c2ccc3c(c2)OCO3)n1	75
CCN(CC)C(=O)c1ccc(Nc2nc(OCC3CCCCC3)c3nc[nH]c3n2)cc1	35
N#CCCc1ccc2c(c1)-c1[nH]c3ccc([N+](=O)[O-])cc3c1CC(=O)N2	20
Cc1cc(Nc2nc(-c3ccccc3)nc3ccccc23)n[nH]1	23
c1ccc(-c2n[nH]c3c2oc2ccccc23)cc1	98
Oc1ccc(Nc2nc(-c3ccc(Cl)cc3)cs2)cc1	111
Cc1cncc2cccc(S(=O)(=O)N3CCCN(C(=O)CN)C[C@H]3C)c12	67
c1ccc2c(-c3ccncc3)c[nH]c2c1	57

Reference: ChEMBL document CHEMBL2218924, “A broad activity screen in support of a chemogenomic map for kinase signalling research and drug discovery” (Biochem J, 2013)
